aSyn 5UTR act: Activators via SNCA 5'UTR binding, MLPCN; alpha-synuclein 5'UTR reporter, activators screen; activity score, % (tested at 7.5 µM), hits read low; actives 7.1% (n = 300,000); in the data active = activity score below about -60%
Numbers without * were called inactive. A selection follows.

SMILES | aSyn 5UTR act
Cc1ccc(-c2cc(C(=O)N3CCOCC3)no2)cc1 | 66.9
CCOC(=O)C1CCCN(C(=O)CSCc2ccccc2)C1 (stereo not given) | -111.9*
Clc1nc(-c2ccccn2)nc2scc(-c3ccccc3)c12 | -206.4*
Oc1cccc(/C=N\Nc2nncc(-c3ccccc3)n2)c1 | -210.2*
CC(C#Cc1ccc2c(c1)COc1c3ccccc3nn1-2)OC(C)(C)C (stereo not given) | -113.8*
O=C(Cc1ccccc1)NC(=S)Nc1ccc2oc(-c3ccccc3F)nc2c1 | -187.2*
O=C(/C=C/c1ccc(O)c(O)c1)c1ccccc1O | -293.4*
O=c1c2ccc([N+](=O)[O-])c3cccc(c32)c2nc3ccccc3n12 | 79.0
N#C/C(=C/c1ccc(N2CCCCC2)o1)C(=O)Nc1ccc2ccccc2c1 | -110.0*
CCOC(=O)CSc1nc2cc(C)ccc2cc1C#N | -150.0*
Cc1ccc(NC(=O)Cn2nnc(-c3ccccc3NC(=O)c3cccs3)n2)cc1 | 67.2
CC(C)(C)N=C1NN=C(c2cc3ccccc3o2)CS1 | -74.3*
Cc1ccc(C2(c3ccc(C)cc3)CC2C(=O)Nc2ccc([N+](=O)[O-])cc2O)cc1 (stereo not given) | 67.2
Cc1ccccc1C(=O)NCCCc1ccccc1 | -83.8*
Cc1ccnc(NC(=O)/C=C/c2cccs2)c1 | -77.0*
CC(C)NC(=O)c1ccc(COc2ccc(C(C)(C)C)cc2)o1 | -135.7*
Cc1oc(-c2ccc3c(c2)OCCO3)cc1C(=O)NCC(=O)O | -126.1*
O=C(Nc1ccc2c(c1)OCO2)c1cccc(Cl)c1 | -148.2*
O=C(Nc1nccs1)c1ccc2c(c1)OCO2 | -145.8*
CCOc1ccc(N2Cc3ncccc3C2=O)cc1 | -103.1*
CCOc1ccc(Nc2nc3ccccc3n3nnnc23)cc1 | -81.8*
O=C(CNCc1cccs1)Nc1ccc(N2CCCCCC2)cc1 | -62.8*
COc1ccc(/C=C/c2cc(-c3ccc(C)cc3)o[n+]2C)cc1 | 89.2
OCc1nc2ccccc2n1CCCOc1ccc(Br)cc1 | -104.3*
CC(C)NC(=O)c1ccc(-c2ccccc2C(F)(F)F)o1 | -130.7*
SMILES | aSyn 5UTR act
Cc1ccc(NCC(=O)N/N=C\C(Br)=C\c2ccccc2)cc1 | -65.0*
CC1CCCN(c2ccc([N+](=O)[O-])cc2C(=O)c2ccccc2)C1 (stereo not given) | 84.1
Cc1cc(C)nc(/N=C(\N)Nc2ccc(F)c([N+](=O)[O-])c2)n1 | -124.1*
COc1ccc(-c2cc(-c3ccccc3)n[nH]2)c(O)c1 | -216.8*
O=C(N/N=C/c1cccc(F)c1)c1cc(-c2ccco2)nc2ccccc12 | -120.2*
COc1cccc(NC(=O)COc2ccccc2)c1 | -143.7*
C=C1C(=O)C=C2CN(C(=O)c3ccccc3)[C@@](Cc3ccc(F)cc3)(C(=O)OC)[C@@H]12 | 56.3
CC(=O)NC(=C(Cl)Cl)S(=O)(=O)c1ccccc1 | -136.6*
COc1ccc2cc(CN(CC3CCCO3)C(=O)Nc3ccccc3OC)c(=O)[nH]c2c1 (stereo not given) | 66.4
O=C(CS(=O)(=O)c1ccccc1)c1ccc2c(c1)OCCO2 | -131.5*
Cc1ccc(OC(=O)c2oc3ccc(F)cc3c2C)c(C)c1 | -112.0*
Nc1c(C(=O)Nc2ccc3c(c2)OCCO3)nnn1Cc1ccc(Br)cc1 | -220.2*
COc1ccc(/C=N/NC(=O)c2ccoc2C)cc1CN1CCN(c2ccc(F)cc2)CC1 | -79.5*
CCc1ccc(-c2csc(NC(=O)COC(=O)CCc3nc4ccccc4s3)n2)cc1 | -108.9*
CC(C)COc1ccc(C(=O)Nc2ncn[nH]2)cc1 | -66.3*
O=C(CCl)N(C/C=C/c1ccccc1)c1ccc2c(c1)OCCO2 | -80.6*
O=C(NC(=S)NCCc1ccccc1)c1ccccc1 | -115.4*
CC1CCN(c2ccc(-c3cccc(NC(=O)C(F)(F)F)c3)nn2)CC1 | 102.8
Cc1ccc(-c2cnn(-c3cccc([N+](=O)[O-])c3)c2N)cc1 | -105.2*
CCCOc1ccc(C(=O)NNC(=S)NC(=O)c2ccco2)cc1 | 51.5
OCCOCCNc1ncnc2c1cnn2-c1ccccc1 | -137.5*
COc1cc(/C=N\NC(=O)c2ccc(C)nc2)ccc1OC(=O)c1ccc2c(c1)OCO2 | -67.2*
CCCC(=O)Nc1ccc(-c2nc3cc(C)c(C)cc3o2)cc1 | -110.4*
COC(=O)C1=C(CN2CCCc3ccccc32)NC(=O)NC1c1ccc(F)cc1 (stereo not given) | 79.2
Cc1cc(N2CCN(C)CC2)ccc1NC(=O)c1c2c(nc3ccccc13)CCN(Cc1ccccc1)C2 | 91.6
SMILES | aSyn 5UTR act
CC(C)(C)C(=O)OCc1nc(-c2ccc(F)cc2)cs1 | -106.2*
COC(=O)c1ccc(NC(=O)c2ccc(OC(C)=O)c(OC)c2)cc1 | -148.3*
CN(C)S(=O)(=O)c1cccc(C(=O)Nc2cc(Cl)ccc2O)c1 | -86.6*
O=C(CC(Nc1ccccc1Cl)C(=O)O)c1ccccc1 (stereo not given) | -93.7*
COC(=O)Cn1c(=NC(=O)c2cccc(OC)c2)sc2cc(OC)ccc21 | -87.5*
Cc1ccc(-c2cc(C(=O)NCc3cccs3)no2)cc1 | -122.3*
O=C(Nc1nc(COc2ccccc2)cs1)C1CCC1 | -102.8*
COc1cc(OC)c(C(=O)Nc2cccc(C(C)=O)c2)cc1OC | -78.2*
CC(C)OC(=O)Nc1ccc2c(c1)N(C(=O)N1CCN(C)CC1)c1ccccc1CC2 | -62.2*
CSc1ncccc1C(=O)OCC(=O)c1cc(C)n(CC2CCCO2)c1C (stereo not given) | -69.4*
CCCCOC(=O)Nc1ccc(N(C)C)cc1 | -161.8*
CCOC(=O)c1c(C)[nH]c(C(=O)N/N=C\c2ccccc2Cl)c1C | -63.7*
CC(=O)c1cccc(NC(=O)N2CCCc3ccccc32)c1 | -130.9*
